Data as given in PubChem BioAssay (NCATS).
“And” between values parts separate entries of the source, which are not always exact repeats. Identical values can stand only once. Inconclusive results are not listed. A number with no mark means an inactive call. The source made the active and inactive calls. Calls follow the shape of the dose curve; as a rule, active = well fitted inhibition curve with a large enough effect; inconclusive = small, poorly fitted or top-dose-only effect; inactive = flat fitted curve, though single readings scatter.

What follows are compounds tested on KB-3-1 (assay: Cytotoxic Profiling of Annotated Libraries Using Quantitative High-Throughput Screening (AID 1296008; also: nearly all actives have a fitted effect of over 60% in size)). Conditions: Five cell lines viability, CellTiter-Glo ATP luminescence, 48-72 h; max response: stronger effect = lower value.
Source text: Cell-based phenotypic screening is a commonly used approach to discover biological pathways, novel drug targets, chemical probes and high-quality hit-to-lead molecules. Many hits identified from high-throughput screening campaign are ruled out through a series of follow-up potency, selectivity/specificity, and cytotoxicity assays. Prioritization of molecules with little or no cytotoxicity for a more in-depth downstream evaluation influence the future direction of projects, so cytotoxicity profiling of the screening libraries at early stage is essential for increasing the likelihood of candidate success. […] For the annotated library, we also examined the primary targets and mechanistic pathways regularly associated with cell death. To our knowledge, this is the first study to use high-throughput screening to profile large libraries for cytotoxicity assessment in both normal and cancer cell lines. In summary, the results generated here constitutes a valuable resource for the scientific community and provides insight on identifying cytotoxic compounds with particular mechanisms of action, and prioritizing compounds with suitable cytotoxicity profile for further evaluation.
A pintool (Kalypsys) was used to transfer 23 nL of compound solution to the 1536-well assay plates. After 48 or 72 hr incubation at 37 degree Celsius, 5% CO2 and 95% humidity, 2.5 uL of CellTiter-Glo (Promega) was dispensed into each well using a dispenser (Aspect Automation, St. Paul, MN) with solenoid valves (Lee Valves, Westbrook CT). Plates were left at room temperature for 10 min before imaging the ATP-coupled luminescence using a ViewLux microplate imager (PerkinElmer, Waltham, MA).
% is scaled to controls: 0 for no effect and ±100 for the full control effect; potency is read from the fitted curve at half-maximal effect.

Row | Compound | max response | outcome | Potency
1 | [2H]C([2H])([2H])[C@H](N)Cc1ccccc1 | 2.04% |  | 
2 | C[C@@H](Cc1ccccc1)NCCC(c1ccccc1)c1ccccc1 | -4.5% |  | 
3 | C[C@]12CC[C@H]3[C@@H]([C@H](O)CC4=CC(=O)CC[C@@]43C)[C@@H]1CC[C@@H]2O | 5.15% |  | 
4 | ClCC1CO1 (stereo not given) | -11% |  | 
5 | CC(C)[C@@]1(NC(=O)[C@@H]2C[C@@H]3c4cccc5[nH]cc(c45)C[C@H]3N(C)C2)O[C@@]2(O)[C@@H]3CCCN3C(=O)[C@H](Cc3ccccc3)N2C1=O | 25.3% and -16.4% |  | 
6 | CC(C)(O)[C@@H]1[C@H]2OC(=O)[C@@H]1[C@]1(O)C[C@H]3O[C@]34C(=O)O[C@H]2[C@]14C | 0.436% and -3.57% |  | 
7 | C[C@]12CC[C@H]3[C@@H](CCC4=C(O)C(=O)CC[C@@H]43)[C@@H]1CC[C@@H]2OC(=O)CCC1CCCC1 | -5.37% |  | 
8 | O=C1C[C@@H]2OCC=C3CN4CC[C@]56c7ccccc7N1[C@H]5[C@H]2[C@H]3C[C@H]46 (tested in a mixture with another compound) | 0.545% and 11.6% |  | 
9 | CCCCCCC(=O)O[C@H]1CC[C@H]2[C@@H]3CC[C@H]4CC(=O)C=C(C)[C@]4(C)[C@H]3CC[C@]12C | -2.21% |  | 
10 | COC(=O)C1(C)CCC(O)C2(C)c3cc(O)c(C(C)C)cc3C(O)C(OC(C)=O)C12 (stereo not given) |  | inactive | 
11 | C/C=C(\C)C(=O)OC1C(C)OC(OC2C(C)OC(OC3CCC4(C)C(=CCC5C4CCC4(C)C(C(C)OC6OC(COC7OC(CO)C(O)C(O)C7O)C(O)C(O)C6O)CCC54O)C3)CC2OC)C(O)C1OC (stereo not given) | 0.359% |  | 
12 | COC1CC(=O)C23C(=O)NC(CC(C)C)C2C(C)=C(C)C(OO)C3/C=C(\C)CCC(O)C1O (stereo not given) |  | inactive | 
13 | O=C(OCCN1CCCCC1)C(O)(c1ccccc1)c1ccccc1 | 1.68% |  | 
14 | CC(=O)OC1CN2CCC1CC2 (stereo not given) | 4.86% |  | 
15 | CN1C(=O)N(c2ccc(C#N)c(C(F)(F)F)c2)C(=O)[C@]1(CO)c1ccccc1 |  | inactive | 
16 | COC1CC(OC2CCC3(C=O)C(CCC4C3CCC3(C)C(C5=CC(=O)OC5)CCC43O)C2)OC(C)C1OC1OC(CO)C(O)C(O)C1O (stereo not given) |  |  | 343 nM (active)
17 | COc1cc(C(=O)O[C@H]2[C@@H]3C=CO[C@@H](O[C@@H]4O[C@H](CO)[C@@H](O)[C@H](O)[C@H]4O)[C@@H]3[C@@]3(CO)O[C@@H]23)ccc1O |  | inactive | 
18 | COC(=O)[C@@]12C(=O)C(C)C(=O)[C@]1(C)C(C)=C[C@H]1[C@]3(C=O)CC[C@H](OC(C)=O)C(C)(C)[C@H]3CC[C@@]12C (stereo not given in full) | 6.62% |  | 
19 | C=CCN1CC[C@]23c4c5ccc(O)c4O[C@H]2[C@@H](O)C=C[C@H]3[C@H]1C5 | 10.7% |  | 
20 | C[C@@](O)(COc1ccc(C#N)cc1)C(=O)Nc1ccc(C#N)c(C(F)(F)F)c1 | 2.83% |  | 

Row | Compound | max response | outcome | Potency
21 | CC(=O)OC1CC(O)C2(C)C(CC(OC(C)=O)C3(C)C2CCC2(C)C(c4ccoc4)C(=O)C4OC423)C1(C)C (stereo not given) | 8.18% |  | 
22 | CC1=C2C(=O)C3[C@@H](CC=C4C[C@@H](O)CC[C@@]43C)[C@@H]2CC[C@]12O[C@@H]1C[C@H](C)CN[C@H]1[C@H]2C (stereo not given in full) |  | inactive | 
23 | C[N+]1(C)[C@@H]2CC[C@H]1CC(OC(=O)c1c[nH]c3ccccc13)C2 (stereo not given in full) | -6.15% |  | 
24 | CNC1(c2ccccc2Cl)CCCCC1=O (stereo not given) | 3.79% and -7.59% |  | 
25 | OC[C@@H](O)[C@H]1O[C@@H]2O[C@@H](C(Cl)(Cl)Cl)O[C@@H]2[C@H]1O | 1.39% |  | 
26 | CC(=O)[C@H]1CC[C@H]2[C@@H]3CC[C@@H]4C[C@H](O)CC[C@]4(C)[C@H]3CC[C@]12C | 4.77% |  | 
27 | C[C@H]1CC[C@]2(NC1)O[C@H]1C[C@H]3[C@@H]4CC[C@H]5C[C@@H](O)CC[C@]5(C)[C@H]4CC[C@]3(C)[C@H]1[C@@H]2C | -2.2% |  | 
28 | CCCCCCCCCC(=O)O[C@H]1CC[C@H]2[C@@H]3CCC4=CC(=O)CC[C@]4(C)[C@H]3CC[C@]12C | 0.58% |  | 
29 | c1csc(C2(N3CCCCC3)CCCCC2)c1 | 5.46% |  | 
30 | C/C=C(\C)C(=O)OC1CC2C(CC=C3CC(OC4CC(OC)C(OC5CC(OC)C(OC6OC(C)C(OC7OC(CO)C(O)C(O)C7O)C(OC)C6O)C(C)O5)C(C)O4)CCC32C)C2(O)CCC(C(C)=O)C12C (stereo not given) |  | inactive | 
31 | CC(Cc1ccccc1)NC=O (stereo not given) | 2% |  | 
32 | CN[C@H]1C[C@@H](N)[C@H](O)[C@@H](O[C@@H]2O[C@H](CO)[C@H](O)[C@@H]3OC4(O[C@H]23)O[C@H](C(N)CO)[C@H](O)[C@H](O)[C@H]4O)[C@@H]1O (stereo not given in full) | -7% and 5.21% |  | 
33 | C=C1[C@@H]2CC[C@@]3(C)[C@H](c4ccoc4)OC(=O)C[C@]13O[C@H]1CC(=O)C(C)(C)[C@H](C(OC(C)=O)C(=O)OC)[C@]12C (stereo not given in full) | -6.59% |  | 
34 | CO[C@H]1[C@H](O)[C@H](O[C@H]2CC[C@]3(C)C4CC[C@]5(C)[C@H](C6=CC(=O)OC6)CC[C@]5(O)C4CC[C@@H]3C2)O[C@@H](C)[C@@H]1O (stereo not given in full) |  |  | 89.3 nM (active)
35 | [O]=[Cr](=[O])([OH])[O][Cr](=[O])(=[O])[OH] | -23.8% and 6.69% |  | 
36 | CCCCNCC(O)c1ccc(O)cc1 (stereo not given) | 13.7% |  | 
37 | CCC(N)Cc1c[nH]c2ccccc12 (stereo not given) | 3.31% and -1.82% |  | 
38 | C[N+]1([O-])[C@@H]2CC(OC(=O)[C@H](CO)c3ccccc3)C[C@H]1[C@@H]1O[C@@H]12 (stereo not given in full) | -17% and 5.47% |  | 
39 | CC1(C)[C@H](C=C(Cl)Cl)[C@H]1C(=O)OCc1c(F)c(F)cc(F)c1F | -0.195% |  | 
40 | Oc1cc(Cl)c(Cl)cc1Cl | 0.226% |  | 
